PubChem BioAssay (NCI)
Compounds without any hit were thinned out: in the full panel of roughly 79,000, 15% have a hit. Unmarked numbers belong to inactive results. Active and inactive are the calls of the source. No stated cut-off is given here; in the data, active means growth inhibition above about 70%; inactive means the rest.

Experiment: NCI Yeast Anticancer Drug Screen. Data for the bub3 strain (AID 167)
Conditions: S. cerevisiae bub3 mutant strain, hits give high values
Procedure: Growth inhibition of yeast strains with defined genetic alterations is measured as a screen for potential anti-cancer activity. Selected strains with alterations in DNA damage repair or cell cycle control were exposed to compounds and growth inhibition was measured relative to vehicle treated controls. The strain used in this assay is bub3

[1] = at 5.0 µM (retest, dose inferred, filed as 0.5)
[2] = at 50.0 µM (retest, dose inferred, filed as 5.0)

Structure (SMILES) | growth inhibition [1] [%] | growth inhibition [2] | growth inhibition (at 50.0 µM)
C/C(=N\NC(=S)N1CCCC1)c1nc2ncccc2[nH]1 | -40 | 98% (active) | 87% (active)
Nc1ccc(O)c2c1C(=O)c1ccccc1C2O (configuration not stated) | 19 | 96% (active) | 81.5% (active)
CCOC(=O)C(Cc1cn(S(=O)(=O)c2ccccc2)c2ccccc12)(NC(C)=O)C(=O)OCC | -9 | 21% | 67.7%
CCOCCNc1ncnc2c1cnn2C | 0 | 2% | 8%
CC(=O)OC1CCC2(C)C(CCC3C4=CCC(C5COC(=O)C5)C4(C)CCC32)C1 (configuration not stated) | 4 | 91% (active) | 59.8%
BrCC1(CBr)COC1 | 29 | 94% (active) | 87% (active)
O=c1oc2ccccc2c(O)c1C1=N/C(=N/N=C/c2ccc(Cl)cc2)SC1 | -1 | 97% (active) | 98.5% (active)
CCCCCCC(=O)Nc1ccc(OC(=O)CCCCCC)c(=O)cc1 | 15 | 99% (active) | 99.2% (active)
CC(=O)C(C(C)=O)C1C=CC=CC=C1 | -73 | 86% (active) | 92.5% (active)
C/C=C1\CC(C)(CC)C(C#N)(C#N)C(N)=C1C#N (configuration not stated) | -3 | -2% | 50.9%
O=Cc1ccc(-c2nccc3c2[nH]c2ccccc23)o1 | 24 | 14% | 8.9%
Cc1ccccc1Oc1ccccc1N | -16 | 10% | 58.6%
Cn1c(=O)cc[nH]c1=O | 1 | -5% | 98.8% (active)
Cc1ccc(S(=O)(=O)NNC2Oc3cc4c(cc3C(c3ccccc3O)C2C)OCO4)cc1 (configuration not stated) | -11 | 98% (active) | 96.2% (active)
